# AI-2 QS mod: Vibrio harveyi AI-2 quorum sensing modulators, primary screen, JMH597 strain, luminescence/OD600 ratio. activity change, % at 7.5 µM. actives 0.4% (n = 300,000). Vibrio harveyi JMH597 AI-2 luminescence/OD600 ratio, 9 h; hits give low values; strain lacks LuxN and CqsS sensors; 0 = neutral-control median; in the data active means activity change below about -75%, passing the limit was not always enough;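 further: luminescence divided by OD600 gain over 9 h not by final OD600 alone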
# ALR H2O2 inh: inhibitors of human ALR sulfhydryl oxidase, primary screen, biochemical, H2O2 detection, HRP-luminol luminescence, single point; FAD-linked sulfhydryl oxidase ALR (Homo sapiens), P55789; purified ALR, DTT oxidation; AID 485317, 2010; actives 3.8% (n = 290,000); inhibition, % (test concentration not listed);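 active means mean replicate inhibition above about 79%, with every replicate also reaching it, limit read from the data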
# PREPL inh: PREPL enzyme inhibitors, primary screen, biochemical, fluorescence polarization | Prolyl endopeptidase-like (Homo sapiens), Q4J6C6 | recombinant PREPL, fluorescence polarization activity-based probe | inhibition, % at 5.96 µM | actives 0.68% (n = 320,000) | AID 2751, 2010; in the data active means inhibition above about 43%;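 further: 0% = enzyme with DMSO and 100% = wells lacking enzyme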
# CHT PAM: CHT positive allosteric modulators, primary screen, cell-based, membrane potential dye, choline EC20; actives 0.49% (n = 310,000); CHT-expressing cells; hits give high values; LV-AA mutant CHT in HEK293 cells; B-score at 10 µM; AID 488977, 2010;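 active means initial fluorescence not abnormally high and integrated response B-score, plate-corrected, over 3 SD above library mean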
# CHT inh: inhibitors of human choline transporter CHT; High affinity choline transporter 1 (Homo sapiens), Q9GZV3; CHT-expressing cells, membrane potential dye, choline response; hits give low values; B-score at 10 µM; actives 0.86% (n = 310,000); AID 488975, 2010;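 active means B-score over 3 SD under the library average, and starting fluorescence ratio not unusually high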;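 further: choline stimulus applied at its EC90 after an EC20 pre-addition; B-score computed on integrated fluorescence ratio after choline addition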
# Numbers without * were called inactive; i = inactive; ? = inconclusive; nt = no result given. Compounds with a hit are over-represented: about 5% of the library has one in this group of screens.
SMILES,AI-2 QS mod,ALR H2O2 inh,PREPL inh,CHT PAM,CHT inh
Cc1cccc(C)c1NC(=O)CNC(=O)c1ccc(N2CCCC2=O)cc1,nt,-9,15,nt,nt
Nc1ccc(Oc2cccc(Oc3ccc(N)cc3)c2)cc1,17,100*,11,i,i
CCOC(=O)C1CCCN(c2c(NCCCN(C)c3ccccc3)c(=O)c2=O)C1 (stereo not given),33,99*,3,i,i
CN(C)CCCNC(=O)C(=O)NCC1CCCO1 (stereo not given),23,-4,-14,i,i
COc1ccc(NC(=O)Nc2ccc3nccnc3c2)cc1,22,100*,21,i,i
CN=C1S/C(=C\c2ccc(O)c(OC)c2)C(=O)N1C,9,75,4,i,i
CCCN(CCC)C(=O)CSc1nc2c(sc(=S)n2-c2ccc(OCC)cc2)c(=O)[nH]1,23,23,18,i,i
CCOc1ccc(CNc2ccc(N3CCCC3)cc2)cc1,28,51,44*,i,i
CCc1ccc(NC(=O)C(C)OC(=O)CCC(=O)c2cccs2)cc1 (stereo not given),31,nt,4,i,i
O=C(CN1CCN(c2ccccc2)CC1)Nc1ccncc1,8,99*,-4,i,i
O=C1/C(=C\c2cccc([N+](=O)[O-])c2O)SC(=S)N1Cc1ccccc1,14,20,-16,i,-8.4*
CN(CCOc1ccccc1)C(=O)CCc1c[nH]c2ccccc12,24,96*,-21,i,i
COc1cc(C2N(c3ccccc3)CCN2c2ccccc2)ccc1OC(C)=O,12,94*,23,i,i
Oc1ccc(/C=N/N(c2ccccc2)c2ccccc2)cc1O,49,99*,8,i,i
CCOC(=O)C1CCN(S(=O)(=O)c2cccc(-c3cn4cc(Cl)ccc4n3)c2)CC1,14,99*,-4,i,i
Oc1ccc(Br)cc1-c1nc2cnccn2c1NC1CCCCC1,11,92*,9,i,i
O=C(NCCN1CCN(c2ccccc2)CC1)c1cccn2c(=O)c3ccccc3nc12,24,21,-14,i,i
COc1ccc(CCNC(=O)CSc2nc(O)c(CC(C)C)c(=O)[nH]2)cc1OC,15,98*,1,i,i
Oc1ccc(/C=N/NC(=S)Nc2cccnc2)c(O)c1O,37,nt,nt,nt,nt
COC(=O)c1ccc(/C=C/C(=O)OCC(=O)NCc2cccs2)cc1,nt,-4,-4,nt,nt
Cc1oc(-c2ccccc2Cl)nc1CSCC(=O)N1CCCC1,-2,75,18,i,i
COc1ccc(-c2nnc(NC(=O)c3ccc(F)cc3)o2)cc1,?,22,7,i,i
O=C(COC(=O)c1cc[n+]([O-])cc1)Nc1ccc(Cl)cc1Cl,nt,-8,10,nt,nt
CC(=O)NCCCc1c[nH]c2ccc(Cl)cc12,25,98*,-2,i,i
O=C(COc1ccc(-c2nnco2)cc1)Nc1cc([N+](=O)[O-])ccc1F,nt,nt,23,nt,nt
SMILES,AI-2 QS mod,ALR H2O2 inh,PREPL inh,CHT PAM,CHT inh
COc1ccc(-c2c(-c3cc(OC)cc(OC)c3)n(C)c3ccc(-c4ccc(N(C)C)nc4)cc23)cc1,nt,-12,19,nt,nt
CCOC(=O)c1c(N)sc2c(NC(C)=O)cccc12,21,98*,-3,i,i
COc1ccc(NC2CCCN(C(=O)CCn3cccn3)C2)cc1 (stereo not given),19,99*,4,i,i
Cc1ccc(-c2nnc(Nc3ccc(O)cc3)c3ccccc23)cc1S(=O)(=O)NCCO,1,97*,nt,i,i
Cc1ccc(C(=O)NCCSc2snnc2C)cc1,35,94*,-1,i,i
CCOC(=O)c1cc(NCc2cccs2)ccc1N1CCOCC1,27,99*,7,i,i
